Screening data (PubChem BioAssay)
The list is not random: actives were taken first. Their share in the collection is about 2.9%.
SMARCA2 activ: activators of SMARCA2 function; actives 1% (n = 370,000); AID 652017; activation, % at 9.1 µM; MG213 cells, MMTV-luciferase reporter, dexamethasone, overnight; in the data active = activation above about 7.8%
FAS-TE inh: blocks the thioesterase domain of human fatty acid synthase; recombinant FAS-TE, OMFH fluorogenic substrate, fluorescence endpoint; AID 602261; inhibition, % at 15 µM; P49327; actives 0.67% (n = 360,000);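 active = compounds whose normalised, plate-corrected inhibition of enzyme fluorescence in the single-dose primary screen is 50% or more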
proKLK7 act: proKLK7 (human) activation, primary screen; activation, % at 7 µM; P49862; purified proKLK7, EDANS-DABCYL substrate fluorescence; 100% is mature enzyme control, 0% vehicle; actives 0.9% (n = 370,000);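 active = activation above the mean of all tested compounds plus 3 SD, computed per campaign excluding outliers beyond control limits, cut at about 13% in these data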
Target sequence (P49862 whole entry, looked up): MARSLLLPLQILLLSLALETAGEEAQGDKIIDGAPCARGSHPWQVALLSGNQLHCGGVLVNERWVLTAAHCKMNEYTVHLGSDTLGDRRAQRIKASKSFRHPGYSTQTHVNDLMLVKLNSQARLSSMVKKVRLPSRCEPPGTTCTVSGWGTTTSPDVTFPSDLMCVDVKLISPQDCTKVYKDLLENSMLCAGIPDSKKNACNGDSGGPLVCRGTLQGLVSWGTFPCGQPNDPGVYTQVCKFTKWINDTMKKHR
GAA850 FXN act: increases GAA850 frataxin promoter reporter activity; HEK293 lucGAA850 FXN promoter luciferase reporter, 24 h; percent of 10 µM SAHA response; activation, % at 6 µM; actives 0.56% (n = 360,000); AID 540364;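 active = activation above the average of all compounds screened plus 3 SD, cutoff fixed separately per campaign, cut at about 7.5% in these data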
KLK7 act conf: proKLK7 activation, confirmation; shares compounds with proKLK7 act; activation, % at 7 µM; actives 68% (n = 3,200); purified proKLK7, EDANS-DABCYL substrate fluorescence; scaled: vehicle 0, mature enzyme 100;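 active = activation, as change over the incubation, above the mean of all tested compounds plus 3 SD, cut at about 13% in these data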
EDANS interfere: fluorescence interference counter-screen for KLK7 activators. shares compounds with proKLK7 act. EDANS-DABCYL substrate fluorescence interference, no enzyme, 4 h; solvent 0%, active enzyme control 100%. activation, % at 7 µM. actives 80% (n = 3,200);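 active = activation above the all-compound mean plus 3 SD, ignoring values outside control-based bounds, cut at about 4.8% in these data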;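 note: value is the 4 h activation minus the activation read at time zero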
EDANS interf: counter-screen for kallikrein-7 activators: EDANS-DABCYL interference, dose response; EC50, µM; EDANS-DABCYL peptide fluorescence interference, no enzyme; shares compounds with proKLK7 act; actives 20% (n = 250);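 active = compounds that raise the fluorescence signal in this interference counterscreen, with EC50 at or below 10 µM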;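 note: intact quenched peptide substrate alone read at 355 nm excitation and 520 nm emission; signal is fluorescence gain from T0 to T4 after four hours at room temperature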
Of the large screens only hits and unclear results are named; the others gave an inactive call (follow-up assays come after a bar, where shown).

COc1ccccc1-c1coc2c(CN(C)C)c(O)ccc2c1=O	proKLK7 act 50 | KLK7 act conf 78 | EDANS interfere 70
CCOC(=O)c1ccc(Oc2c(C)oc3c(CN4CCN(C)CC4)c(O)ccc3c2=O)cc1	proKLK7 act 119 | KLK7 act conf 76 | EDANS interfere 70
COc1cc2c(cc1OC)-c1cc(Nc3cccc(F)c3)nc(=O)n1CC2	none
Cc1ccc(-c2nnc3ccc(SCC(=O)N4CCc5ccccc54)nn23)cc1	none
O=c1ccc2c(-c3ccccc3)c3ccc(O)cc3oc-2c1	proKLK7 act 25 | KLK7 act conf 49 | EDANS interfere 51
C=CCOc1cccc(C2/C(=C(/O)c3ccc4c(c3)CC(C)O4)C(=O)C(=O)N2CCN2CCOCC2)c1 (centres undefined)	none
Cc1ccc(C2Nc3ccccc3C(=O)N2Cc2ccco2)cc1 (centres undefined)	proKLK7 act 13 | KLK7 act conf inactive | EDANS interfere inactive
CCCCc1cc(=O)oc2c3c(cc(OCC(=O)NCCCO)c12)OC(C)(C)CC3	proKLK7 act 24 | KLK7 act conf inactive | EDANS interfere inactive
CC(=O)c1cc2c(s1)-c1cc(F)ccc1OC2	proKLK7 act 71 | KLK7 act conf 69 | EDANS interfere 74
CCN(CC)CCn1c(SCC(=O)Nc2cccc(OC)c2)nc2c(sc3ccccc32)c1=O	none
COc1cc(C(=C(CC(=O)O)C(=O)O)c2ccc3c(c2)OCO3)cc(OC)c1OC	none
COc1ccccc1CNC(=O)COC(=O)c1nc(Cl)ccc1Cl	none
Cc1ccc2nc(-c3ccc4c(c3)OCCO4)cc(C(=O)O)c2c1	none
O=C(CCNC(=O)c1ccc([N+](=O)[O-])cc1)NCC1COc2ccccc2O1 (centres undefined)	none
Cc1cccc(-n2c(=O)c(C#N)cc3c(=O)n4ccccc4nc32)c1	proKLK7 act 16 | KLK7 act conf 51 | EDANS interfere 72
Cc1ccc2c(c1)COc1c3ccc(C(=O)NC(C)C)cc3nn1-2	none
NC(=O)c1nsc(C(=O)N(c2ccccc2)C(C(=O)NC2CCCCC2)c2ccc(O)cc2)c1N (centres undefined)	proKLK7 act 13 | KLK7 act conf inactive | EDANS interfere 31
Cc1cc2nc(-c3ccc[nH]c3=O)n(Cc3ccc(F)cc3)c2cc1C	proKLK7 act 22 | KLK7 act conf inactive | EDANS interfere inactive
CN(C)S(=O)(=O)c1ccc(Cl)c(NC(=O)COC(=O)C2CCCO2)c1 (centres undefined)	none
O=C(NC1CCCCCC1)c1cc2c(=O)n3ccccc3nc2s1	proKLK7 act 25.1 | KLK7 act conf 15.9 | EDANS interfere 7.9 | EDANS interf inactive
COc1cc2c(cc1OC)CN(CC(=O)NC(=O)NC(C)(C)C)CC2	none
COc1ccc(OC)c2c(N3CC(C)OC(C)C3)cc(C(F)(F)F)nc12 (centres undefined)	proKLK7 act 14.6 | KLK7 act conf 13.4 | EDANS interfere 12.1
CN1CCN(C(=O)c2cc3c(=O)n4ccccc4nc3s2)CC1	proKLK7 act 48.2 | KLK7 act conf 70.2 | EDANS interfere 70.9
CN(C)Cc1c(O)c(Cl)cc2c3c(c(=O)oc12)CCCC3	proKLK7 act 47 | KLK7 act conf 70 | EDANS interfere 72
COc1ccc2[nH]c(=O)c(CN(Cc3ccccc3)Cc3nnnn3CC3CCCO3)cc2c1 (centres undefined)	none
CCOC(=O)N1CCN(C(=O)c2cc3c(s2)-c2ccccc2OC3)CC1	proKLK7 act 32 | KLK7 act conf inactive | EDANS interfere inactive
COc1ccc(OC)c2c(N3CCN(C)CC3)cc(C(F)(F)F)nc12	proKLK7 act 13.2 | KLK7 act conf inactive | EDANS interfere 15.0
Cc1ccc(Oc2nc3ccccn3c(=O)c2/C=C(\C#N)C(=O)NC2CCS(=O)(=O)C2)cc1 (centres undefined)	none
O=C(OCc1ccccc1)N1CCC2CC1c1ccc(N3CCOCC3)cc12 (centres undefined)	none
COc1ccccc1C(=O)Nc1cc(Cl)ccc1-n1cncn1	none
